Results reported in PubChem BioAssay AID1851 (National Center for Advancing Translational Sciences (NCATS), 2009).
Where “and” joins values, the source holds several entries; their conditions need not be identical. Equal values may be shown once. Screen size: about 16,000 compounds; about 2,600 (16%) were called active. Another 20% or so got no clear call; they are omitted. The call rests on the fitted dose curve; in most records, active means well fitted curve in the direction sought with a large enough effect; inconclusive means small, poorly fitted or top-dose-only effect, or effect the other way; inactive means no such curve, though single readings can be large or run the other way. The list is a sample of the results.

Molecular target: Cytochrome P450 2D6 (Homo sapiens) (UniProt P10635)
Test: Cytochrome panel assay with activity outcomes
Conditions: recombinant CYP, pro-luciferin dealkylation, luminescence, p450-cyp2d6; series mostly up to 57.1 µM
On the % scale 0 is the no-effect control and ±100 the full control effect.

Sequence of Cytochrome P450 2D6 (Homo sapiens) (P10635 whole entry, looked up): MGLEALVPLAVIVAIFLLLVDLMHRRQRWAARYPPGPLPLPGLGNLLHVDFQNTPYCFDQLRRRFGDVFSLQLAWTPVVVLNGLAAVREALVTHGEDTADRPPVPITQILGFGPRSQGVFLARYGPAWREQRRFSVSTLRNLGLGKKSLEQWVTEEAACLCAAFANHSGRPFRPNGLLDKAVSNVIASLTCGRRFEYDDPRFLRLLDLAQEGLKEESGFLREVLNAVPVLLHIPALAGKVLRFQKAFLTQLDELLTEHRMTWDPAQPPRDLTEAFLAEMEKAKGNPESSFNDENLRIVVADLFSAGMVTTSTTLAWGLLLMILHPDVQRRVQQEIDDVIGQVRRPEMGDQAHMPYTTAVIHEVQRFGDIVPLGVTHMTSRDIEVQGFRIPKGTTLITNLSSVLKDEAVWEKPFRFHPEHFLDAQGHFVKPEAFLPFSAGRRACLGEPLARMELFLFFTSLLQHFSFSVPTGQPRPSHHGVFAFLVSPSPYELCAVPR

AC50, active:
S=C(NCCSCc1c(Cl)cccc1Cl)Nc1ccccc1 4.47 µM
CCNc1ncc2nc(-c3ccccc3)c(=O)n(CCOC)c2n1 3.16 µM
COCCCCC(=NOCCN)c1ccc(C(F)(F)F)cc1 3.98 µM
CCOC(=O)C(=CNc1ncccc1C)C(=O)OCC 8.91 µM
c1ccc(Cn2c(CN3CCCC3)nc3ccccc32)cc1 8.91 µM
NNCCc1ccccc1 6.31 µM and 2.51 µM
C=CC(C)(C)c1[nH]c2ccccc2c1C1=C(O)C(=O)C(c2c[nH]c3c(CC=C(C)C)cccc23)=C(O)C1=O 0.00631 µM
O=S1(=O)[C@H]([C@H]2CC3c4ccccc4C2c2ccccc23)[C@@H](N2CCCCC2)[C@@H]1c1ccccc1 3.16 µM
Cc1ccc2c(c1)[C@@H]1CN(C)CC[C@@H]1N2S(=O)(=O)c1ccc(F)cc1 14.1 µM
O=C(NCCCN1CCCCCC1)[C@@H](c1ccccc1)C1CCCCC1 0.631 µM
Cc1ccc(C)n1CCN1CCN(CC(=O)Nc2cc(C(F)(F)F)ccc2Cl)CC1 11.2 µM
CN(C)c1ccc(-c2cncnc2NCCc2cnc[nH]2)cc1 5.01 µM
CN(c1ccccc1)c1nc(-n2ccnc2)nc(-n2ccnc2)n1 11.2 µM
CN1Cc2c(N)cccc2[C@H](c2ccccc2)C1 31.6 µM and 6.31 µM
CC1(C)CC(NCc2ccc3c(c2)OCO3)CCO1 (stereo not drawn) 0.631 µM
O=C(CSc1n[nH]c(-c2ccccc2O)n1)N1CCCc2ccccc21 25.1 µM
CN1CCN(C(=O)c2ccc(COc3ccc(C(C)(C)C)cc3)o2)CC1 4.47 µM
CC(=O)Nc1ccc(S(=O)(=O)N2CCN(c3nc(NC4CCCC4)c4ccccc4n3)CC2)cc1 12.6 µM
CC(=O)Nc1ccc(OCC(O)Cn2c3ccccc3c3ccccc32)c(C)c1 (stereo not drawn) 14.1 µM
C[C@@H](C(=O)Nc1ccc2ccccc2c1)[C@@H]1C[C@@]1(C)[C@@H](NC(=O)c1ccncc1Cl)c1ccccc1 12.6 µM
CN1[C@@H](CC(=O)c2ccccc2)CCC[C@@H]1C[C@@H](O)c1ccccc1 0.251 µM

AC50, inactive:
Cc1nn(CC(=O)NCCN2CCOCC2)c(C)c1[N+](=O)[O-]
O=C(Nc1ccccc1)N1CC2(CCN(C(=O)c3ccco3)CC2)C1
Cc1ccc(-n2c(-c3ccccc3)cc(=O)nc2C)cc1
O=C(Nc1cc(C(=O)Nc2ccc(S(=O)(=O)O)cc2S(=O)(=O)O)cc(C(=O)Nc2ccc(S(=O)(=O)O)cc2S(=O)(=O)O)c1)Nc1cc(C(=O)Nc2ccc(S(=O)(=O)O)cc2S(=O)(=O)O)cc(C(=O)Nc2ccc(S(=O)(=O)O)cc2S(=O)(=O)O)c1
CC(C)(C)C(=O)Nc1cccc(-c2nc3ccccc3c(=O)o2)c1
CCN1CCN(C(=O)N[C@H](C(=O)N[C@@H]2C(=O)N3C(C(=O)O)=C(CSc4nnnn4C)CS[C@@H]23)c2ccc(O)cc2)C(=O)C1=O
COc1ccc(/C=C/C(=O)Nc2nc(C)cc(C)n2)cc1OC
CCCCC(=O)N/N=C(\C)CC(=O)Nc1cc(Cl)ccc1OC
CC(=O)Nc1c(C(=O)N2CCOCC2)cnn1-c1ccc(C)c(C)c1
COC(=O)c1ccc(C2C(Oc3ccccc3)C(=O)N2CCc2ccc(OC)c(OC)c2)cc1 (stereo not drawn)
FC(F)(F)c1ccccc1-c1ccc2ncnc(NC3CCNCC3)c2c1
CC(C)(C)NC[C@H](O)COc1cccc2[nH]c(=O)[nH]c12
COc1cccc(/C=N/NC(=O)C(=O)NCc2cccnc2)c1
COc1ccc(COC(=O)N/N=C(\C)CC(=O)Nc2c(C)cc(C)cc2C)cc1
CCOC(=O)C1CCCN(C(=O)c2cc3nc(-c4ccc5c(c4)OCO5)cc(C(F)(F)F)n3n2)C1 (stereo not drawn)
CN1CCN(c2ncc3nc(-c4cccc(C#N)c4)c(=O)n(C)c3n2)CC1
Cc1cccc(C)c1NC(=O)C[N+](C)(C)C
COc1cc(C2C(C#N)=C(N)N(Nc3ccccc3)C3=C2C(=O)CC(C)(C)C3)ccc1OCc1ccccc1 (stereo not drawn)
Cc1ccc(Cl)c(Nc2ccccc2C(=O)O)c1Cl
Cn1c(Oc2ccccc2)c(C=O)c2ccccc21
COc1cccc2cc(NC(=O)C3CCCCC3)c(=O)oc12
O=C(CN1C(=O)c2ccccc2C1=O)NCC(=O)OCC(=O)c1ccc(Br)cc1
C=CCNc1cnn(-c2ccc(C)cc2)c(=O)c1Cl
CC[C@@]1(O)C(=O)COc2c1cc1n(c2=O)Cc2c-1nc1cccc(C(C)C)c1c2[Si](C)(C)C
CCCCN(C)CCCNC(=O)CCn1nc(-c2ccccc2)ccc1=O
O=C(Nc1ccc2ccccc2c1)c1onc2c1CCCC2
COc1cc(=O)n(C)c2c(OC[C@@H](O)C(C)(C)O)cccc12
Cc1nc2cnc(Oc3cccc(Cl)c3)nc2n(CCc2ccccc2)c1=O
Nc1ccc(N2C(=O)c3ccccc3C2=O)c(Cl)c1
CCOc1[nH]n(-c2ccccc2)c(=O)c1C=Nc1ccc(Cl)cc1
CCNc1ncc2nc(-c3ccc(OC)cc3)c(=O)n(-c3ccc(OC)cc3)c2n1
Cc1cc(C)cc(OCC(=O)Nc2ccc3c4c(cccc24)CC3)c1
CCOC(=O)CCc1c(C)nc2ncnn2c1C
Cc1ccc(C(=O)NC2CCCCCC2)cc1N1CCCC1=O
CC(N)=NCCCC[C@H](N)C(=O)O
Cc1cnc(CNc2cc(-c3cccc(C#N)c3)ncn2)cn1
CCCCCC(=O)O[C@H](CC(=O)O)C[N+](C)(C)C
CC1CCN(c2ccc(/C=N/n3nnnc3N)cc2[N+](=O)[O-])CC1
CCOP(=O)(OCC)c1nc(/C=C/c2ccccc2)oc1NCc1ccccc1
CCOC(=O)c1cc(NC(=O)c2ccc(C)cc2)c(=O)oc1-c1ccccc1
COc1ccc(-n2nc(C(=O)NCC(=O)Nc3ccccn3)c3ccccc3c2=O)cc1
CCOC(=O)c1c(C)n(C)c2ccc(OC(=O)c3ccco3)cc12
CCc1cc2cc(C)c(C)cc2nc1SCC(=O)NNC(=O)c1ccco1
C/C(=N\NC(=O)c1[nH]c2c([N+](=O)[O-])cc(C)cc2c1-c1ccccc1)c1cccnc1
COc1ccc(S(=O)(=O)N2CCCCCC2)cc1N(C)S(=O)(=O)c1ccc(Cl)cc1
Cc1ccccc1OC/C(O)=C(\C#N)c1nc2ccccc2[nH]1
COc1ccc(/C=N/NC(=O)CCCC(=O)NC2CCCCC2)cc1
Nc1ncnc(N(c2ccccc2)C2CCCCC2)c1[N+](=O)[O-]
COc1ccc(-n2c(=O)c(-c3cccs3)nc3cnc(Oc4ccccc4)nc32)cc1
COC(=O)c1c(C)[nH]c(C)c1C(=O)c1ccccc1Cc1ccccc1
COCC(=O)N1CCC2(CC1)CN(C(=O)Nc1ccc(OC)cc1)C2
CSc1nnc(-c2sccc2OCc2ccccc2)n1C
C=C(C)C1CC=C(C)/C(=N/NC(=O)c2ccc(NC(=O)c3cccc(C)c3)cc2)C1 (stereo not drawn)
O=C(COC(=O)COc1ccccc1)Nc1ccc(OC(F)(F)F)cc1
COC(=O)c1nc(NC(=O)c2ccccc2)n[nH]1
COc1ccccc1CCn1c(=O)c(-c2ccc(Cl)cc2)nc2cncnc21
CCCNC(=O)NS(=O)(=O)c1ccc(Cl)cc1
CCCCC(=O)Nc1sc2c(c1C(=O)OCC)CCC(C=O)=C2Cl
COc1ccc(-n2c(=O)cnc3cnc(OC)nc32)cc1
O=C(NNS(=O)(=O)c1ccc(Cl)cc1)NC1CCCCC1
CC(C)c1cccc2cc3c(nc12)-c1cccc(=O)n1C3

activity, negative = inhibition, inactive:
CC1(C)O[C@@H]2O[C@H]([C@H](O)CO/N=C3/[C@H]4O[C@@H]4[C@@H](O)[C@H]4[C@H]3CCn3c(=O)n(-c5ccccc5)c(=O)n34)[C@@H](O)[C@@H]2O1 7.2% [at 11.4 µM]
O=C1Nc2ccccc2C1=Nc1cccc2ncccc12 -4.91% [at 11.4 µM]
CCOC(=O)C(C)(C)[C@H](O)C(C)C 10.9% [at 11.4 µM]
COC(=O)C/C=C\[C@@H](C)[C@@H](/C=N\O[C@@H](C)CN1CCCCc2nc(C)c(C)cc21)NS(=O)(=O)c1ccc(C)cc1 2.33% [at 11.4 µM]
O=C1C(=O)c2ccccc2C(O)=C1C1CCC(c2ccc(Cl)cc2)CC1 (stereo not drawn) 1.9% [at 25.6 µM]
C[N+](C)(C)c1nc(N)nc2c1ncn2[C@H]1O[C@@H](CO)[C@@H](O)[C@H]1O 6.01% [at 11.4 µM]
OCCCN=C1CCCCC1 -10.2% [at 11.4 µM]
CN(C)Cc1cc(O)c(O)c(CN(C)C)c1 1.36% [at 11.4 µM]
N[C@@H](CSCc1ccccc1)C(=O)O -7.04% [at 11.4 µM]
Nc1ccn([C@H]2O[C@@H](COP(=O)(O)O)[C@@H](O)[C@H]2O)c(=O)n1 0.248% [at 11.4 µM]
CC(=O)[C@H]1CC[C@H]2[C@@H]3C=CC4=CC(=O)CC[C@@]4(C)[C@H]3CC[C@]12C -2.12% [at 25.6 µM]
O[C@@H](COc1cccc2ccccc12)CN1CCOCC1 -5.64% [at 11.4 µM]
CCOC(=O)c1c(O)[nH]c(=O)c(CC)c1C -17.9% [at 11.4 µM]
O=C(O)c1ccccc1-c1ccccc1C(=O)Nc1ccc2c(c1)[nH]c(=O)c1ccccc12 -5.23% [at 11.4 µM]
C[C@]12CC[C@H]3c4ccc(O)cc4CC[C@@H]3[C@H]1CC[C@@H]2OC(=O)CCC1CCCC1 1.36% [at 11.4 µM]
O=C(C[C@@H]1C=Cc2ccccc2N1C(=O)c1ccccc1)c1ccccc1 -16.3% [at 11.4 µM]
